Measurements as given in PubChem BioAssay (NCI).
Compounds without any hit were thinned out: in the full panel of roughly 83,000, 20% have a hit.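 96-well plates, one dose, 48 hours. Percent growth reported; active if below 10.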 The source made the active and inactive calls.

These compounds were tested on RXF 393 renal (assay: NCI-60 one-dose screen, 48 h (100 = growth as untreated, 0 = no growth, -100 = all killed)). Conditions: 10 µM unless noted.

Row | Structure (SMILES) | growth
1 | N#C/C(=C\c1ccc(Br)cc1)n1nnc2cccc(F)c21 | -23.6% (active)
2 | COc1cc2oc(-c3cccc(C(=O)Nc4ccc(Cl)cc4)c3)cc(=O)c2c(OC)c1OC | -29% (active)
3 | CS(=O)(=O)c1ccc(-c2cc(-c3nnc(SCC(=O)Nc4ccc(C(=O)/C=C/c5ccc(Cl)cc5)cc4)n3-c3ccccc3)c3ccccc3n2)cc1 | 92.3% (inactive)
4 | COc1ccccc1OCC(=O)N1CCCCCC1 | 97% (inactive)
5 | NC(=O)c1cccc(-n2ccc3cc(NC(=O)Nc4cc(C(F)(F)F)cc(C(F)(F)F)c4)ccc32)n1 | 7.56% (active)
6 | COc1cc2nc(-c3ccc(C(F)(F)F)cc3)cc(OCCCN3CCCCC3)c2cc1OC | 26.9% (inactive)
7 | COc1ccc2c(Nc3ccc(NS(C)(=O)=O)cc3)c3ccccc3nc2c1 | -73.9% (active)
8 | C=CCn1c(SCC(=O)Nc2ccc(C(=O)/C=C/c3cc(OC)c(OC)c(OC)c3)cc2)nnc1-c1cc(-c2ccc(S(C)(=O)=O)cc2)nc2ccccc12 | 60.9% (inactive)
9 | CN(C)c1ccc(-c2c(C#N)c(N)n3nc(N)c(C#N)c3c2C#N)cc1 | 65.5% (inactive)
10 | CCCCCN1C=C/C(=C\C(=O)N(C)c2cccc3ccccc23)c2ccccc21 | 107% (inactive)
11 | CCCCCOc1ccc(/C=N/Nc2cc(C)nc3ccc(Br)cc23)cc1 | -82.9% (active)
12 | COc1cccc(C(Cc2ccccc2)Nc2ccccc2)c1OC (stereo unspecified) | 109% (inactive)
13 | Cc1ccc(Nc2cc(=S)nc(N)[nH]2)cc1C | 107% (inactive)
14 | O=S(=O)(O)c1cc(O)c2c(N=Nc3ccc(Nc4ccccc4)c4c(S(=O)(=O)O)cccc34)cc(S(=O)(=O)O)cc2c1 | 109% (inactive)
15 | COc1cc2c(cc1[N+](=O)[O-])-c1ccc([N+](=O)[O-])cc1/C2=N\O | 79.8% (inactive)
16 | CS(=O)(=O)OCCN(CCOS(C)(=O)=O)c1ccc(/C=N/Nc2ccc([N+](=O)[O-])cc2[N+](=O)[O-])cc1 | 102% (inactive)
17 | COc1cc2c(cc1[N+](=O)[O-])-c1ccc([N+](=O)[O-])cc1/C2=N/NC(N)=S | 68.2% (inactive)
18 | CN(C)C(C(N)=O)c1ccc(Cl)cc1 (stereo unspecified) | 118% (inactive)
19 | CC(C)(C)OC(=O)N1CCN(c2ccc(N)cc2)C(=O)C1 | 110% (inactive)

Row | Structure (SMILES) | growth
20 | CC(=O)OCC(=O)C1(O)C(C)CC2C3C=C(C)C4=Cc5c(cnn5-c5ccccc5)CC4(C)C3C(O)CC21C (stereo unspecified) | -5.14% (active)
21 | Cc1ccc(C2C3CC4CCCCC4N3[C@@]3(C(=O)Nc4cc(Cl)ccc43)C2C(=O)c2nc3ccccc3[nH]2)cc1 (stereo partly specified) | 15.5% (inactive)
22 | COc1ccc(-n2cc(-c3cc(OC)c(OC)c(OC)c3)n(C(C)=O)c2=O)cc1 | 111% (inactive)
23 | C=C(C)[C@@H]1CC[C@]2(C(=O)N3CCN(C)CC3)CC[C@]3(C)[C@H](CC[C@@H]4[C@@]5(C)CCC(=O)C(C)(C)[C@@H]5CC[C@]43C)[C@@H]12 | 80.5% (inactive)
24 | NC(=S)N/N=C(/c1ccccc1)c1ccccc1N | 105% (inactive)
25 | COc1ccc(C(=O)c2cc(C)c(OC)c(C)c2)c(OC)c1N(C(=O)C(Cl)Cl)C(=O)C(Cl)Cl | 41.2% (inactive)
26 | c1ccc(-c2nn(-c3ccccc3)[n+](-c3ccccc3-c3ccccc3)n2)cc1 | 10.1% (inactive)
27 | COc1ccc2c(c1)OC13Oc4cc(OC)ccc4C=C1CCCC3=C2 | 16% (inactive)
28 | CC(O)(CO)c1ccccc1 (stereo unspecified) | 109% (inactive)
29 | O=C(Nc1nc(-c2ccccc2Cl)cs1)c1cc(-c2ccccc2)nc2ccc(Cl)cc12 | 87.2% (inactive)
30 | COC(=O)N[C@H]1CCc2cc(OC)c(OC)c(OC)c2-c2ccc(SC)c(=O)cc21 | 22.5% (inactive)
31 | CCCCCCN(C)Cc1ccc(OCCOc2ccc(CN(C)CCCCCC)cc2)cc1 | -29.2% (active)
32 | CCOC(=O)N1CCc2c(sc3nc4nc[nH]n4c(=O)c23)C1 | 104% (inactive)
33 | CCOC(=O)c1c(C)nc2c(c1N)C(=O)C(=O)N2Cc1ccc(C(F)(F)F)cc1 | 58.7% (inactive)
34 | CC(=O)c1cccc(NS(=O)(=O)c2cccc(C(=O)Nc3ccc(Br)cc3)c2)c1 | 61.5% [25 µM] (inactive)
35 | COc1ccccc1C(C[N+](=O)[O-])c1c(-c2ccccc2)[nH]c2cc(C)ccc12 (stereo unspecified) | 74.7% (inactive)
36 | CC(C)Cc1ccc(C(C)C(=O)NCc2c[nH]c3ccc(Cl)cc23)cc1 (stereo unspecified) | 87.8% (inactive)
37 | CCCC1C(C(=O)OCC)=C(N)Oc2cc(O)ccc21 (stereo unspecified) | 131% (inactive)
38 | Cc1ccc(C(=O)Nc2ccccc2C(=O)N/N=C(\c2ccccc2)c2ccccn2)cc1 | 40.4% (inactive)

These compounds were tested on SF-268 CNS in the same assay as above. Conditions: 10 µM unless noted.

Row | Structure (SMILES) | growth
39 | N#C/C(=C\c1ccc(Br)cc1)n1nnc2cccc(F)c21 | 24.4% (inactive)
40 | COc1cc2oc(-c3cccc(C(=O)Nc4ccc(Cl)cc4)c3)cc(=O)c2c(OC)c1OC | 48.3% (inactive)
41 | CS(=O)(=O)c1ccc(-c2cc(-c3nnc(SCC(=O)Nc4ccc(C(=O)/C=C/c5ccc(Cl)cc5)cc4)n3-c3ccccc3)c3ccccc3n2)cc1 | 81.7% (inactive)
42 | COc1ccccc1OCC(=O)N1CCCCCC1 | 108% (inactive)
43 | NC(=O)c1cccc(-n2ccc3cc(NC(=O)Nc4cc(C(F)(F)F)cc(C(F)(F)F)c4)ccc32)n1 | 38.5% (inactive)
44 | COc1cc2nc(-c3ccc(C(F)(F)F)cc3)cc(OCCCN3CCCCC3)c2cc1OC | 50.6% (inactive)
45 | COc1ccc2c(Nc3ccc(NS(C)(=O)=O)cc3)c3ccccc3nc2c1 | -2.84% (active)
46 | C=CCn1c(SCC(=O)Nc2ccc(C(=O)/C=C/c3cc(OC)c(OC)c(OC)c3)cc2)nnc1-c1cc(-c2ccc(S(C)(=O)=O)cc2)nc2ccccc12 | 86.9% (inactive)
47 | CN(C)c1ccc(-c2c(C#N)c(N)n3nc(N)c(C#N)c3c2C#N)cc1 | 77% (inactive)
48 | CCCCCN1C=C/C(=C\C(=O)N(C)c2cccc3ccccc23)c2ccccc21 | 95.3% (inactive)
49 | CCCCCOc1ccc(/C=N/Nc2cc(C)nc3ccc(Br)cc23)cc1 | 87.2% (inactive)
50 | COc1cccc(C(Cc2ccccc2)Nc2ccccc2)c1OC (stereo unspecified) | 101% (inactive)
51 | Cc1ccc(Nc2cc(=S)nc(N)[nH]2)cc1C | 100% (inactive)
52 | O=S(=O)(O)c1cc(O)c2c(N=Nc3ccc(Nc4ccccc4)c4c(S(=O)(=O)O)cccc34)cc(S(=O)(=O)O)cc2c1 | 101% (inactive)
53 | COc1cc2c(cc1[N+](=O)[O-])-c1ccc([N+](=O)[O-])cc1/C2=N\O | 89.6% (inactive)
54 | CS(=O)(=O)OCCN(CCOS(C)(=O)=O)c1ccc(/C=N/Nc2ccc([N+](=O)[O-])cc2[N+](=O)[O-])cc1 | 94.1% (inactive)
55 | COc1cc2c(cc1[N+](=O)[O-])-c1ccc([N+](=O)[O-])cc1/C2=N/NC(N)=S | 73.9% (inactive)
56 | CN(C)C(C(N)=O)c1ccc(Cl)cc1 (stereo unspecified) | 102% (inactive)
57 | CC(C)(C)OC(=O)N1CCN(c2ccc(N)cc2)C(=O)C1 | 103% (inactive)

Row | Structure (SMILES) | growth
58 | CC(=O)OCC(=O)C1(O)C(C)CC2C3C=C(C)C4=Cc5c(cnn5-c5ccccc5)CC4(C)C3C(O)CC21C (stereo unspecified) | 31.1% (inactive)
59 | Cc1ccc(C2C3CC4CCCCC4N3[C@@]3(C(=O)Nc4cc(Cl)ccc43)C2C(=O)c2nc3ccccc3[nH]2)cc1 (stereo partly specified) | 38.3% (inactive)
60 | COc1ccc(-n2cc(-c3cc(OC)c(OC)c(OC)c3)n(C(C)=O)c2=O)cc1 | 94.7% (inactive)
61 | C=C(C)[C@@H]1CC[C@]2(C(=O)N3CCN(C)CC3)CC[C@]3(C)[C@H](CC[C@@H]4[C@@]5(C)CCC(=O)C(C)(C)[C@@H]5CC[C@]43C)[C@@H]12 | 77.2% (inactive)
62 | NC(=S)N/N=C(/c1ccccc1)c1ccccc1N | 92.9% (inactive)
63 | COc1ccc(C(=O)c2cc(C)c(OC)c(C)c2)c(OC)c1N(C(=O)C(Cl)Cl)C(=O)C(Cl)Cl | 30.6% (inactive)
64 | c1ccc(-c2nn(-c3ccccc3)[n+](-c3ccccc3-c3ccccc3)n2)cc1 | 22% (inactive)
65 | COc1ccc2c(c1)OC13Oc4cc(OC)ccc4C=C1CCCC3=C2 | 38.5% (inactive)
66 | CC(O)(CO)c1ccccc1 (stereo unspecified) | 101% (inactive)
67 | O=C(Nc1nc(-c2ccccc2Cl)cs1)c1cc(-c2ccccc2)nc2ccc(Cl)cc12 | 44.7% (inactive)
68 | COC(=O)N[C@H]1CCc2cc(OC)c(OC)c(OC)c2-c2ccc(SC)c(=O)cc21 | 15.9% (inactive)
69 | CCCCCCN(C)Cc1ccc(OCCOc2ccc(CN(C)CCCCCC)cc2)cc1 | 45.5% (inactive)
70 | CCOC(=O)N1CCc2c(sc3nc4nc[nH]n4c(=O)c23)C1 | 99.7% (inactive)
71 | CCOC(=O)c1c(C)nc2c(c1N)C(=O)C(=O)N2Cc1ccc(C(F)(F)F)cc1 | 59.7% (inactive)
72 | CC(=O)c1cccc(NS(=O)(=O)c2cccc(C(=O)Nc3ccc(Br)cc3)c2)c1 | 51.4% [25 µM] (inactive)
73 | COc1ccccc1C(C[N+](=O)[O-])c1c(-c2ccccc2)[nH]c2cc(C)ccc12 (stereo unspecified) | 78.6% (inactive)
74 | CC(C)Cc1ccc(C(C)C(=O)NCc2c[nH]c3ccc(Cl)cc23)cc1 (stereo unspecified) | 89.3% (inactive)
75 | CCCC1C(C(=O)OCC)=C(N)Oc2cc(O)ccc21 (stereo unspecified) | 104% (inactive)
76 | Cc1ccc(C(=O)Nc2ccccc2C(=O)N/N=C(\c2ccccc2)c2ccccn2)cc1 | 20.2% (inactive)
